The campaign covered roughly 190,000 compounds. About 810 (0.43%) were called active. Shown is part of a subset that was picked to be rich in actives. Values without a mark were called inactive. Cut-off read from the data, not from the text of the source: active = inhibition above about 50%; inactive = the rest.

The target of this assay is Mannose-6-phosphate isomerase (Homo sapiens) (UniProt P34949). The assay can be described thus: MPI enzyme activity inhibition – biochemical, fluorescence intensity, coupled assay, primary screen (AID 1209).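 Note: plate controls were DMSO vehicle for no effect and wells lacking substrate for full effect.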 Particulars: purified PMI enzyme, at 20 µM, hits give high values.
Chain of Mannose-6-phosphate isomerase (Homo sapiens) (P34949 whole entry, looked up): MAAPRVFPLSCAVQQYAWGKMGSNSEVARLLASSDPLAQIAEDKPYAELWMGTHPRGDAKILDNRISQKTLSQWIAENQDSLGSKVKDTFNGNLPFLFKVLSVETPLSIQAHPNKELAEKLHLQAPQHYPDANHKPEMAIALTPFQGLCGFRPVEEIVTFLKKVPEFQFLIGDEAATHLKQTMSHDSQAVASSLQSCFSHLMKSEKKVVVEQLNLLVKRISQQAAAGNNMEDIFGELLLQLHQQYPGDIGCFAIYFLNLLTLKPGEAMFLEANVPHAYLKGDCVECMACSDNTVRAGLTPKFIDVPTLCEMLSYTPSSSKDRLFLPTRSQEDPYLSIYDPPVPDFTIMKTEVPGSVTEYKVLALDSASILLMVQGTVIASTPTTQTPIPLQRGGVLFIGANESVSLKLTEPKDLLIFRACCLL
In general, inhibition refers to the relative decrease from the control value, in per cent. As for `C#CCN1C(=O)C2(C(C#N)=C(N)OC(C)=C2C(=O)OCc2ccccc2)c2ccccc21` (stereo unspecified), the inhibition was 51.6% (active). As for `O=C1NC(=S)N(c2ccc(Br)cc2)C(=O)/C1=C/N1CCN(C(=O)c2ccco2)CC1`, the figure is 25.8%; as for `Cc1ccc(NC2=NCCCS2)c(C)c1C`, 12.6%. `CCOC(=O)c1c(C)n(Cc2ccccc2)c2ccc(OCC(O)Cn3nc(C)cc3C)cc12` (stereo unspecified): the inhibition was 16.3%. The same measure for `O=C1C(=O)c2cccc3cccc1c23`: 17.2%; for `Cc1cc(C=C2C(=O)N(C)C(=O)N(C)C2=O)c(C)n1-c1ccccc1`: -25.1%; for `C=CCN1C(=O)/C(=C/c2cc(C)n(-c3cccnc3)c2C)C(=O)NC1=S`: 50.2% (active). The same measure for `CNC(C(=O)c1ccccc1)C(OC)c1ccc(C)cc1` (stereo unspecified): -37.6%. The same measure for `CCn1cc(CN2CCCC(C(=O)c3cccc(OC)c3)C2)c(C)n1` (stereo unspecified): 13%.

Consider `Cc1ccc(N2C(=O)/C(=C/N3CCN(C(=O)c4ccco4)CC3)C(=O)NC2=S)cc1C`, for which the inhibition is 37.6%. As to `CCOC(=O)C1=C(C)OC(N)=C(C#N)C12C(=O)N(C)c1ccccc12` (stereo unspecified), the inhibition is 5.2%.

`O=C1C(=O)c2ccccc2-c2ccccc21`: the inhibition is 25.8%. Take `Cc1cc(C=C2C(=O)N(C)C(=S)N(C)C2=O)c(C)n1-c1cccnc1`: the inhibition was 59.6% (active). The same measure for `CN(C)C(=O)OCc1n(C)cc[n+]1C`: -9.3%; for `Cc1ccnc(-n2c(C)cc(C=C3C(=O)N(C)C(=S)N(C)C3=O)c2C)c1`: 23.1%; for `CS(=O)(=O)N1CCN(C(=N)N[N+](=O)[O-])CC1`: -5.1%. Regarding `O=C(NC1(C(F)(F)F)Oc2ccccc2O1)N1CCC2(CC1)OCCO2`, the inhibition is 32.9%. The same measure for `Cc1cc(/C=C2/C(=O)NC(=O)N(C)C2=O)c(C)n1-c1ccccc1`: 2.6%; for `Cc1cc(N2C(=O)CC(N3CCC(n4c(=O)[nH]c5ccccc54)CC3)C2=O)no1` (stereo unspecified): 6.9%; for `CCOC(=O)c1c(C)n(Cc2ccccc2)c2ccc(OCC(O)CN3C(=O)CNC3=O)cc12` (stereo unspecified): 60.1% (active). On to `CNC(=O)OCc1n(C)cc[n+]1C`, for which the inhibition was 20.7%. Turning to `CCOC(=O)C(NC(=O)C(Cc1ccc(N(CCCl)CCCl)cc1)NC(C)=O)C(C)C` (stereo unspecified), the inhibition was -44.3%.

For `C=CCN1C(=O)/C(=C/c2cc(C)n(-c3ccccn3)c2C)C(=O)NC1=S`, the inhibition was -25.6%. The same measure for `CSCCC(N=Cc1c(O)n(-c2ccc(F)cc2)c(=O)[nH]c1=O)C(=O)OC(C)(C)C` (stereo unspecified): 12.2%; for `CC(=O)Nc1ccccc1C(=O)OCc1ccc(F)cc1`: 1.8%.

On to `Cc1cc(Oc2ccc(C(F)(F)F)cc2[N+](=O)[O-])c2c3c(c(=O)oc2c1)CCC3`, for which the inhibition was -1.9%. As for `O=C(NC1(C(F)(F)F)Oc2ccc(Cl)cc2O1)N1CCC2(CC1)OCCO2` (stereo unspecified), the figure is 79.1% (active); as for `C=CCOC(=O)C1=C(C)OC(N)=C(C#N)[C@@]12C(=O)N(CC(N)=O)c1ccccc12`, -6.8%; as for `O=C(NC(=O)N1CCC2(CC1)OCCO2)c1ccc(Cl)cc1`, 10.2%. The same measure for `Nc1ccc(Cl)cc1C(=O)c1ccccc1Cl`: 5.4%; for `O=C(CNC(=O)c1cccc(Cl)c1)Nc1ccc(Br)cc1C(=O)c1ccccc1`: 17.1%. Take `O=C1C=Cc2ccccc2C1=O`: the inhibition was 79.1% (active).

As for `CCN(CC)CCCN=Cc1c(O)n(CCc2ccc(OC)c(OC)c2)c(=O)[nH]c1=O`, the inhibition is -10.4%.

Turning to `C/C(=N\N1CCCCC1c1cccnc1)c1c(O)n(C2CCCCC2)c(=S)[nH]c1=O` (stereo unspecified), the inhibition was 5.8%.

With `Cc1cccc(N2C(=O)/C(=C/N3CCN(C(=O)c4ccco4)CC3)C(=O)NC2=S)c1`, the inhibition is 55.5% (active). As for `CCN(CC)P(c1n(C)cc[n+]1C)N(CC)CC`, the inhibition is 54.3% (active). Regarding `COc1cc2c(cc1O)C[C@H]1NCCc3cc4c(c-2c31)OCO4`, the inhibition was 6.6%. On to `CCN(CC)c1ccc(N=Cc2c(O)n(CCC3=CCCCC3)c(=O)[nH]c2=O)cc1`, for which the inhibition is 24.6%.

Take `CCN(CC)c1ccc(N=Cc2c(O)n(CCc3ccc(OC)c(OC)c3)c(=O)[nH]c2=O)cc1`: the inhibition is 50% (active). As for `CCOC(=O)c1c(C)n(Cc2ccccc2)c2ccc(OCC(O)Cn3nc(C)nc3C)cc12` (stereo unspecified), the figure is 15.7%. The same measure for `COc1cc(CN2CC3CC(C2)c2cccc(=O)n2C3)cc(OC)c1OC` (stereo unspecified): -1.2%.

The values are drawn from PubChem BioAssay AID1209 (Sanford-Burnham Center for Chemical Genomics, 2008).
